We go through 11 compounds from PubChem BioAssay (NCATS).

Where “and” joins values, the source holds several entries; their conditions need not be identical. Identical values can stand only once. Unmarked numbers belong to inactive results. Inconclusive results are not listed. A call without a number means that no potency is given here. Calls of active or inactive are those of the source. Unless noted, calls follow the shape of the dose curve; as a rule, active = well fitted curve in the direction sought with a large enough effect; inconclusive = small, poorly fitted or top-dose-only effect, or another doubt; inactive = no such curve, though single readings can be large; an effect the other way counts as inactive or inconclusive.

Chain of Cytochrome P450 2C19 (Homo sapiens) (P33261 whole entry, looked up): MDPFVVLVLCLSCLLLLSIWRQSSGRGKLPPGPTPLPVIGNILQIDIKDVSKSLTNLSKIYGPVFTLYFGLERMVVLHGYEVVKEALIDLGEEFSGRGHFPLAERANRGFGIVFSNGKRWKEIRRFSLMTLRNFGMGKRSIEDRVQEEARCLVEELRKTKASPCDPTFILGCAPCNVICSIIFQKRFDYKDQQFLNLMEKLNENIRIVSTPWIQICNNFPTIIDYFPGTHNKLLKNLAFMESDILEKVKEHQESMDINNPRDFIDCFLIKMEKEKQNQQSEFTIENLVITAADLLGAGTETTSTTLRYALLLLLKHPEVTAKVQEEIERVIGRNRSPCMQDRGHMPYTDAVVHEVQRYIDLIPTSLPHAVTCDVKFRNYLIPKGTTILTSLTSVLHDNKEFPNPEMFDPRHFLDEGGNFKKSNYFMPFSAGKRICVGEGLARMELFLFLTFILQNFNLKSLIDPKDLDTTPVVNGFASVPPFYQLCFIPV

One experiment has as its target Cytochrome P450 2C19 (Homo sapiens) (UniProt P33261). In words: qHTS Assay for Inhibitors and Substrates of Cytochrome P450 2C19 (AID 899). Also: nearly all actives have a fitted effect of over 60% in size. Also: potency is read from the fitted curve at half-maximal effect. To be noted: recombinant CYP2C19, luciferin-H EGE luminescence; series mostly up to 11.4 µM. In a few lines:
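Luminescence readout of luciferin formed from 10uM Luciferin-H EGE (KM level) by 5 nM CYP2C19 in 50mM KPO4. 60 min NADPH-driven reaction at 37C after 10 min compound preincubation; data scaled to 57uM ketoconazole inhibition.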
On the technique in general: In qHTS, concentration-response curves come from the screen itself.
For the compound `C[C@@H](c1ccccc1)N1C(=O)[C@H]2[C@@H]3[C@H](O)C=CC(=O)[C@H]3CC[C@H]2C1=O`, the Potency entry was “inactive”.

As for `CC(C)(C)N1C(=O)[C@H]2[C@@H]3[C@H](O)[C@H](O)CC(=O)[C@H]3CC[C@H]2C1=O`, the Potency entry was “inactive”.

Consider `COc1ccc(O[C@H]2C=C[C@@H](c3ccccc3)O[C@@H]2CO/N=C(\C)CCN2CCc3nc(-c4ccccc4)c(-c4ccccc4)cc3C2)cc1`, for which the Potency was 251 nM (active).

Consider `CCOC(=O)CCN1C(=O)[C@H]2[C@@H]3[C@H](O)[C@H](O)CC(=O)[C@H]3CC[C@H]2C1=O`, for which the Potency result is “inactive”.

Tested on in the next experiment: not listed separately
In words: qHTS Assay for Identification of Small Molecule Agonists for Hypoxia Response Element Signaling Pathway (AID 914; active = well fitted activation curve with a large enough effect in the signal ratio, with a control signal flat, not every such curve was filed as active; the % refers to the signal ratio). To be noted: ME-180 (cervical carcinoma) HRE-bla reporter, beta-lactamase ratio, CoCl2, 17 h; stronger effect = higher value. A digest of the protocol: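 HRE-bla ME-180 assay for agonist-like enhancement of an EC50 CoCl2 stimulus: 17 h at 37 degrees Celsius, CCF4 for 2.5 h, ratiometric 460/530 nm signal converted to %Activity and fitted to AC50.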
With `COC(=O)C/C=C\[C@@H](C)[C@@H](/C=N\O[C@@H](C)CN1CCCc2nc(C)c(C)cc21)NS(=O)(=O)c1ccc(C)cc1`, the activation is 4.52%.

Turning to `CCOC(=O)CCN1C(=O)[C@H]2[C@@H]3[C@H](O)[C@H](O)CC(=O)[C@H]3CC[C@H]2C1=O`, the activation is 2.87%.

Consider `C/C(CCN1CCc2nc(-c3ccccc3)c(-c3ccccc3)cc2C1)=N\O[C@@H](C)c1cn([C@H](CO)Cc2ccccc2)nn1`, for which the activation was -1.74% and -5.69%.

Tested on in a further experiment: not listed separately
In words: Confirmation and Secondary Assay for Modulators of Hemoglobin Beta Chain Splicing at IVS2 705 locus (AID 930).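 Also: HeLa cells stably expressing the EGFP-705 splicing reporter; GFP fluorescence per well restored by corrected splicing of the IVS2-705 intron in EGFP.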 The note with it: HeLa EGFP-705 splicing reporter, GFP fluorescence, 48 h; series mostly up to 46.1 µM. A digest of the protocol:
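HeLa IVS2-705 EGFP reporter cells, 500/well, compound 2 d at 37C; correct splicing yields fluorescent EGFP. Control: 500 nM antisense PNA. Read-out: total peak GFP intensity.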
Turning to `COc1c(CC(=O)c2cc3c(cc2O)OC(C)(C)C(O)C3)ccc2c1C=CC(C)(C)O2` (configuration not stated), the result was inactive.

As for `CNC1CCC(c2ccc(Cl)c(Cl)c2)c2ccccc21` (configuration not stated), the compound was called inactive.

With `COc1cc(C2c3cc4c(cc3C(O)[C@H]3COC(=O)C23)OCO4)cc(OC)c1OC` (some centres not stated), the call was inactive.

Regarding `C#CCCCCCCCCCCCC(O)CC(O)COC(C)=O` (configuration not stated), the outcome was inactive.

Take `CC(C)c1c(O)ccc2c1CCC1C(C)(C)CCC[C@@]21C` (some centres not stated): the compound was called inactive.
